Measured values taken from PubChem BioAssay (Tox21).
Results filed as inconclusive are left out. Active and inactive are the calls of the source. The call rests on the fitted dose curve; in most records, active means well fitted curve in the direction sought with a large enough effect in the repeat runs; inconclusive means weak or mixed curves; inactive means no such curve, though single readings can be large; an effect the other way counts as inactive or inconclusive.

What was measured:
[1] = Caspase-3/7 induction in HepG2 cells by small molecules, qHTS assay (AID 1346978); further: nearly all actives have a fitted effect of over 15% in size
Procedure, shortened: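 Caspase-3/7 induction was measured by Caspase-Glo 3/7 luminescence (30 min, room temperature) after a 17 hr compound exposure of wild-type HepG2 cells seeded at 2,000 per well and pre-incubated 5 hr.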

[2] = Caspase-3/7 induction in CHO-K1 cells by small molecules, qHTS cell viability counter screen (AID 1346979); further: nearly all actives have a fitted effect of over 35% in size; further: potency means the concentration at half of the fitted maximal effect
Procedure, shortened: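 Wild-type CHO-K1 cells (1,500/well) treated with compound after 5 h plating; after 16 h at 37C, viability read as CellTiter-Fluor fluorescence following 1 h reagent incubation, in the same wells as the caspase read.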

[3] = Caspase-3/7 induction in CHO-K1 cells by small molecules, qHTS assay (AID 1346980); further: nearly all actives have a fitted effect of over 15% in size
Procedure, shortened: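 Luminescent Caspase-Glo 3/7 read (30min, room temperature) quantified apoptosis induction. Cells were wild-type CHO-K1, treated with compound for 17hr at 37 C and 5% CO2.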

[4] = Caspase-3/7 induction in HepG2 cells by small molecules, qHTS cell viability counter screen (AID 1346981); further: series mostly up to about 92 µM; nearly all actives have a fitted effect of over 30% in size
Procedure, shortened: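 HepG2, WT, 2,000 cells/well; 5 hr pre-incubation 37 C/5% CO2; compound pin-transferred from DMSO; 16 hr exposure; CellTiter-Fluor, 1 hr; fluorescence read.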

[5] = target: Nuclear receptor subfamily 1 group I member 2 (Homo sapiens) (UniProt O75469); assay: Human pregnane X receptor (PXR) small molecule agonists, qHTS assay (AID 1346982); further: nearly all actives have a fitted effect of over 35% in size; further: potency means the concentration at half of the fitted maximal effect
Procedure, shortened: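 Luciferase signal from ONE-Glo (30 min, room temperature) measured activation of hPXR-driven CYP3A4 reporter expression in PXR-Luc HepG2 cells treated with compounds for 24 hr at 37 C.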

[6] = target: Cytochrome P450 2C19 (Homo sapiens) (UniProt P33261); assay: Cytochrome P450 Family 2 Subfamily C Member 19 (CYP2C19) small molecule antagonists: luciferase reporter qHTS assay (AID 1671197); further: nearly all actives have a fitted effect of over 65% in size; further: potency means the concentration at half of the fitted maximal effect; on activity change, negative = inhibition: series mostly up to about 120 µM
Procedure, shortened: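 CYP2C19 P450-Glo, 1536-well qHTS. Cpd + enzyme/proluciferin substrate 10 min RT; + NADPH regen, 37C 1 h; stop with luciferin detection reagent, 20 min RT, luminescence (RLU). Pos ctrl ketoconazole.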

[7] = target: Cytochrome P450 2C9 (Homo sapiens) (UniProt P11712); assay: Cytochrome P450 Family 2 Subfamily C Member 9 (CYP2C9) small molecule antagonists: luciferase reporter qHTS assay (AID 1671198); further: nearly all actives have a fitted effect of over 50% in size; further: potency means the concentration at half of the fitted maximal effect; on activity change, negative = inhibition: series mostly up to about 120 µM
Procedure, shortened: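 Enzyme-substrate mix preincubated with compound 10 min at room temperature; reaction started with NADPH regeneration solution, 1 h 37C. Luminescent luciferin product read after 20 min detection reagent.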

[8] = target: Voltage-gated inwardly rectifying potassium channel KCNH2 (Homo sapiens) (UniProt Q12809); assay: Human Ether-a-go-go-Related Gene (hERG) channel small molecule antagonists: fluorescence cell-based qHTS assay (AID 1671200);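 further: hERG-expressing U2OS cells given a thallium stimulus after FluxOR II dye loading; series mostly up to about 77 µM; nearly all actives have a fitted effect of over 50% in size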
Procedure, shortened: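 hERG-U2OS cells plated overnight at 37 C, loaded with FluxOR II dye 1 h at RT in dark; after 10 min, thallium stimulus added. Fluorescence (480/540 nm) read kinetically for 2 min at 1 s intervals.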

[9] = target: Cytochrome P450 3A4 (Homo sapiens) (UniProt P08684); assay: Cytochrome P450 Family 3 Subfamily A Member 4 (CYP3A4) small molecule antagonists: luciferase reporter qHTS assay (AID 1671201); further: nearly all actives have a fitted effect of over 50% in size; further: potency means the concentration at half of the fitted maximal effect; on activity change, negative = inhibition: series mostly up to about 120 µM
Procedure, shortened: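 P450-Glo CYP3A4 luminescent assay: compounds preincubated 10 min at room temperature with enzyme and proluciferin substrate, NADPH regeneration added, 1 h room-temperature reaction, stopped with luciferin detection reagent; luminescence read after 20 min. Ketoconazole positive control.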

[10] = target: Cytochrome P450 2D6 (Homo sapiens) (UniProt P10635); assay: Cytochrome P450 Family 2 Subfamily D Member 6 (CYP2D6) small molecule antagonists: luciferase reporter qHTS assay (AID 1671196); further: nearly all actives have a fitted effect of over 50% in size; further: potency means the concentration at half of the fitted maximal effect; on activity change, negative = inhibition: series mostly up to about 120 µM
Procedure, shortened: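 Read-out is luminescence from luciferin formed by CYP2D6 turnover of a proluciferin substrate, recorded as relative luminescence units. Reactions ran 1 h at room temperature after NADPH regeneration solution was added.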

[11] = target: Nuclear receptor subfamily 1 group I member 2 (Rattus norvegicus) (UniProt Q9R1A7); assay: Rat pregnane X receptor (rPXR) activation by small molecules, qHTS assay (AID 1346983); settings: rPXR luciferase reporter cells, One-Glo luminescence, 24 h; active compounds read high; further: nearly all actives have a fitted effect of over 20% in size
Procedure, shortened: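 Luminescent readout (One-Glo luciferase, 30 min room temperature) followed 24 hr compound treatment at 37 C of rPXR cells plated 2,000 per well and preincubated 5hr; qHTS format with compounds delivered in DMSO.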

[12] = target: Cytochrome P450 1A2 (Homo sapiens) (UniProt P05177); assay: Cytochrome P450 Family 1 Subfamily A Member 2 (CYP1A2) small molecule antagonists: luciferase reporter qHTS assay (AID 1671199); further: nearly all actives have a fitted effect of over 50% in size; further: potency means the concentration at half of the fitted maximal effect; on activity change, negative = inhibition: series mostly up to about 120 µM
Procedure, shortened: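 P450-Glo CYP1A2, 1536-well qHTS: enzyme/proluciferin substrate + cpd (DMSO), 10 min RT; NADPH regen, 1 h RT; detection reagent, 20 min; luminescence, RLU.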

[13] = target: Nuclear receptor subfamily 1 group I member 2 (Homo sapiens) (UniProt O75469); assay: Human pregnane X receptor (PXR) activation by small molecules, qHTS assay (AID 1346985); further: nearly all actives have a fitted effect of over 40% in size
Procedure, shortened: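 DPX-2 cells (HepG2 co-transfected with a PXR response element and a CYP3A4-promoter luciferase construct) were seeded at 2,000 per well, rested 5 hr at 37C, then exposed to DMSO-dissolved compounds for 24 hr. Activation was read as luciferase luminescence.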

[14] = target: Nuclear receptor subfamily 1 group I member 2 (Homo sapiens) (UniProt O75469); assay: CYP3A4 induction through human pregnane X receptor (PXR) by small molecules, qHTS assay (AID 1346984); further: nearly all actives have a fitted effect of over 40% in size
Procedure, shortened: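 Luminescence readout: luciferase signal after One-Glo (30 min, room temperature), following 3 h at 37C with 3uM final Luciferin-IPA P450 substrate. Cells were DPX-2 (HepG2, PXR/CYP3A4-luc co-transfected) dosed for 24 h.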
On the % scale 0 is the no-effect control and ±100 the full control effect.

Sequence of Cytochrome P450 3A4 (Homo sapiens) (P08684 whole entry, looked up): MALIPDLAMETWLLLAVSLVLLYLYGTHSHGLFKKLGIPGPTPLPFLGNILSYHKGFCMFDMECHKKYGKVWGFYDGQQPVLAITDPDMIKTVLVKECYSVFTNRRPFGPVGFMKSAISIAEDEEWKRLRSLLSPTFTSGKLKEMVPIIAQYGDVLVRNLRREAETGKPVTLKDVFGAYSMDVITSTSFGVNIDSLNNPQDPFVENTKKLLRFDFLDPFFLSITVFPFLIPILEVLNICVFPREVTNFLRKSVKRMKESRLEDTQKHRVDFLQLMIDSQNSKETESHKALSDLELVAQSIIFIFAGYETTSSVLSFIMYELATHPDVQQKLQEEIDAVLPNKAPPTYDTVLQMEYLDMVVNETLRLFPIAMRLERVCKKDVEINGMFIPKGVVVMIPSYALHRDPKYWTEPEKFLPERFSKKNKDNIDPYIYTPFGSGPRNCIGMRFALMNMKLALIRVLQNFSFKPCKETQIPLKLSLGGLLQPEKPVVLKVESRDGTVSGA
Sequence of Cytochrome P450 2C19 (Homo sapiens) (P33261 whole entry, looked up): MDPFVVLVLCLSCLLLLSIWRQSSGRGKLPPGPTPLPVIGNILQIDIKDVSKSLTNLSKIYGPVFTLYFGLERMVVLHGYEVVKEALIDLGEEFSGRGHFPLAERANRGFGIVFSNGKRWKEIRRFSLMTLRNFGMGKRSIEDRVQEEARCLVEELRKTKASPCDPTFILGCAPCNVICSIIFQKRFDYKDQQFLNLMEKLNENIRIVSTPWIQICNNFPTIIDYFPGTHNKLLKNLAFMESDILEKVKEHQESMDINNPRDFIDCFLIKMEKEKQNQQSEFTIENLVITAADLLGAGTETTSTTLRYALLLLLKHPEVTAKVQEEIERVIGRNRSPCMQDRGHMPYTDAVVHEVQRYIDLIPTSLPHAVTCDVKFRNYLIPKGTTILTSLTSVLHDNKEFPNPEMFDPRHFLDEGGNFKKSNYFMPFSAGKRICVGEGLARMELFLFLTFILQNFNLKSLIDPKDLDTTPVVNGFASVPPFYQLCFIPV
Sequence of Cytochrome P450 2D6 (Homo sapiens) (P10635 whole entry, looked up): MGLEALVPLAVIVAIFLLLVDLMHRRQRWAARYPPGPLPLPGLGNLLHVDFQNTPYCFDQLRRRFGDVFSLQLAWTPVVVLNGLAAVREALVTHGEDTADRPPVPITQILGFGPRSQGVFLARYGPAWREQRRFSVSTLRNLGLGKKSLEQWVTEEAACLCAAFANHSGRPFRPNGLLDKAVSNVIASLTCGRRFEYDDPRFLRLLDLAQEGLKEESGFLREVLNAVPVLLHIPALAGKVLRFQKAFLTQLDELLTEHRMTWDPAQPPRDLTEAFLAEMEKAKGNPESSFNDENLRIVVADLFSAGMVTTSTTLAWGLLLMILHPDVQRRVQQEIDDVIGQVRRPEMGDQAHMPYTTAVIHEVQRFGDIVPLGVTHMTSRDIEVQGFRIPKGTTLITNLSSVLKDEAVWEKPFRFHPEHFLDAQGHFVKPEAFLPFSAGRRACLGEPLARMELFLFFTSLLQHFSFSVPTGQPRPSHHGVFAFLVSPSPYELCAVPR
Sequence of Cytochrome P450 1A2 (Homo sapiens) (P05177 whole entry, looked up): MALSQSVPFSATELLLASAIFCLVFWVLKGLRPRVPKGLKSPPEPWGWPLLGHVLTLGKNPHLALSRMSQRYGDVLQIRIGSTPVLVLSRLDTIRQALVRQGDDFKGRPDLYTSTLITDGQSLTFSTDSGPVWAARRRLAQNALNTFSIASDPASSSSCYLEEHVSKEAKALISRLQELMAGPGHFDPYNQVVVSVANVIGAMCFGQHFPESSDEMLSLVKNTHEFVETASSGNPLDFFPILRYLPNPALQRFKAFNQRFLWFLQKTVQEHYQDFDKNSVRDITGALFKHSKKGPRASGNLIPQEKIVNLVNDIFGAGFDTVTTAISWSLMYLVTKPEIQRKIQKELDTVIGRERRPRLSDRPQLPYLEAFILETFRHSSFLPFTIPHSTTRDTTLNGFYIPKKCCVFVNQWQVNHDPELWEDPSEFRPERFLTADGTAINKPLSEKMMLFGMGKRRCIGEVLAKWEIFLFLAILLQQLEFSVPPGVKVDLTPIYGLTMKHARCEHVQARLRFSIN
Sequence of Cytochrome P450 2C9 (Homo sapiens) (P11712 whole entry, looked up): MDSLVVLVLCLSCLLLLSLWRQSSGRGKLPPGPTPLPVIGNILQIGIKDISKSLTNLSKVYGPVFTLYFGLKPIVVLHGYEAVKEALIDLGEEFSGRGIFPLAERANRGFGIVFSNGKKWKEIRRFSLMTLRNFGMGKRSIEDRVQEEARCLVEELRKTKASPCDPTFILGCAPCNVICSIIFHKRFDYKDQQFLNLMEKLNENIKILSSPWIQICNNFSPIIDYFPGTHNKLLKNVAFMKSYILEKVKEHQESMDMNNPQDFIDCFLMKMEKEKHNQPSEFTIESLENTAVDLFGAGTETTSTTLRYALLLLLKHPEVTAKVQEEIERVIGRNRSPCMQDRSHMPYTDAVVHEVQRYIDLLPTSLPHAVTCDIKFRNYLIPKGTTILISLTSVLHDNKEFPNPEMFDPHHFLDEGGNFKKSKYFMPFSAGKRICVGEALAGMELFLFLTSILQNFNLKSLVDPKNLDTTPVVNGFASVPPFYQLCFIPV
Sequence of Voltage-gated inwardly rectifying potassium channel KCNH2 (Homo sapiens) (Q12809 whole entry, looked up): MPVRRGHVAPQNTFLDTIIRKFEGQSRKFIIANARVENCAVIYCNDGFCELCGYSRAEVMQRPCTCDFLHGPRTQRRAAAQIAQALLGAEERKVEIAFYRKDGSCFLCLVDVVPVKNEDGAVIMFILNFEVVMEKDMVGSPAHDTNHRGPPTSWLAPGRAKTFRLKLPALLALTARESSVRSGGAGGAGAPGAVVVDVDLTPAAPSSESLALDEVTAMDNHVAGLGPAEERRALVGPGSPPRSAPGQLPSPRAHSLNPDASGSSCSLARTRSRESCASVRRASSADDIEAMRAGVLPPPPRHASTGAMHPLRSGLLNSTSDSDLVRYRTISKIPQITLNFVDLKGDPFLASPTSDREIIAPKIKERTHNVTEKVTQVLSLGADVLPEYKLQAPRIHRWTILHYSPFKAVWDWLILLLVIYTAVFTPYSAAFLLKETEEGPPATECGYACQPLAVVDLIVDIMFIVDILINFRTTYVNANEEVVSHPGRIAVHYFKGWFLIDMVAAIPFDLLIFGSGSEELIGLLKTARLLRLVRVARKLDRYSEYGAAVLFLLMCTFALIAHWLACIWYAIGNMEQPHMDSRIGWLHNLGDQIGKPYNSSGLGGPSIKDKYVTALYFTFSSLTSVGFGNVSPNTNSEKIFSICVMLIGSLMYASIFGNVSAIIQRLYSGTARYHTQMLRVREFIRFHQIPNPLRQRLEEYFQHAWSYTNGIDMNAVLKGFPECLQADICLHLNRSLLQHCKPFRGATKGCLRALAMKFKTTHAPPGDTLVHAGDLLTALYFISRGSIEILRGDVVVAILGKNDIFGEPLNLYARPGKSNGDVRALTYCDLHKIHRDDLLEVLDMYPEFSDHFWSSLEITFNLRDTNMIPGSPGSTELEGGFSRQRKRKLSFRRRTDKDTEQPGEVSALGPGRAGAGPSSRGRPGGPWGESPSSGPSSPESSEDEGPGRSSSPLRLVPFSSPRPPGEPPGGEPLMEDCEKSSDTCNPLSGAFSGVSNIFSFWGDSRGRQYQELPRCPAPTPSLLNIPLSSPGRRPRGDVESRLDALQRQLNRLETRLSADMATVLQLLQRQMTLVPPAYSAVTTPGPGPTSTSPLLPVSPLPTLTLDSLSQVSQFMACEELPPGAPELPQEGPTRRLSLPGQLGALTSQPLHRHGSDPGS
Sequence of Nuclear receptor subfamily 1 group I member 2 (Rattus norvegicus) (Q9R1A7 whole entry, looked up): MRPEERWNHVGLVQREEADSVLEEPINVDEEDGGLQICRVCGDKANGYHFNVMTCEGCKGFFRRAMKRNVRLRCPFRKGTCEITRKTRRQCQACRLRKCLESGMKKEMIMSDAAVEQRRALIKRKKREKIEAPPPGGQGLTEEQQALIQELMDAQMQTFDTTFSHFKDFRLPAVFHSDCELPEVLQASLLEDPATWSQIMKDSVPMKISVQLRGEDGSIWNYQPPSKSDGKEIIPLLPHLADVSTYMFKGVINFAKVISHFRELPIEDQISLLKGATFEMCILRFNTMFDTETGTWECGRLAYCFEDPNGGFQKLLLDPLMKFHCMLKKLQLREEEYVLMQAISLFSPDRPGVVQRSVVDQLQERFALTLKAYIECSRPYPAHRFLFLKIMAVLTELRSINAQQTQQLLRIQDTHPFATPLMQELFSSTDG
Sequence of Nuclear receptor subfamily 1 group I member 2 (Homo sapiens) (O75469 whole entry, looked up): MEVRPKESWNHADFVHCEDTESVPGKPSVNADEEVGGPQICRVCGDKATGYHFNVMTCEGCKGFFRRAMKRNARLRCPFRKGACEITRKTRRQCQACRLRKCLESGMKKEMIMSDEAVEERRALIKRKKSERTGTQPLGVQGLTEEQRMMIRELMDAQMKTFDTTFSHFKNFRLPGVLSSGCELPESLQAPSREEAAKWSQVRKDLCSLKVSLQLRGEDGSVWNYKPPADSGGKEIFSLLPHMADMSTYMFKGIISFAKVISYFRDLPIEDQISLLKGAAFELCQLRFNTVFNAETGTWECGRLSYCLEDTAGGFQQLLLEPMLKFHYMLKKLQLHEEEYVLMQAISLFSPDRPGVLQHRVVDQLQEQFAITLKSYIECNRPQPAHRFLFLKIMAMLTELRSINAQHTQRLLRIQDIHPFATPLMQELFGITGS

CCCCCCCCC1CCC(=O)O1 (stereo not drawn)
inactive: Potency [1] | Potency [2] | outcome [3] | Potency [4] | Potency [8] | Potency [9]
active: Potency [5] 30.6 µM | Potency [6] 56.4 µM | Potency [7] 71 µM

CC(C)c1ccc2cc(C(C)C)ccc2c1
inactive: Potency [1] | outcome [3] | Potency [4] | Potency [10] | Potency [7] | Potency [8] | Potency [9]

CCCCCCOc1ccccc1C(N)=O
inactive: Potency [1] | outcome [3] | max activation [11] 6.49% | Potency [10] | Potency [8]
active: Potency [6] 17.4 µM | Potency [7] 8.71 µM | Potency [12] 13.8 µM

O=C(OCC1(COC(=O)c2cccnc2)CCCC(COC(=O)c2cccnc2)(COC(=O)c2cccnc2)C1O)c1cccnc1
inactive: Potency [1] | Potency [2] | outcome [3] | Potency [5] | Potency [12]
active: Potency [6] 38.9 µM | Potency [7] 12.3 µM

COC(=O)c1ccccc1C(=O)c1ccc(OCCN2CCCCC2)cc1
active: Potency [10] 15.5 µM
inactive: Potency [1] | Potency [2] | outcome [3] | Potency [4] | max activation [11] -0.568% | Potency [13] | Potency [6] | Potency [7] | Potency [12] | Potency [8] | Potency [9]

CC(CN)CC(C)(C)CCN (stereo not drawn)
inactive: Potency [1] | outcome [3] | Potency [4] | Potency [8]
active: Potency [10] 11.5 µM | Potency [6] 36.5 µM | Potency [9] 5.16 µM

O=C1c2ccccc2C(=O)c2cc(S(=O)(=O)O)ccc21
active: Potency [5] 48.7 µM | Potency [10] 40.1 µM | Potency [6] 31.8 µM | Potency [7] 12.7 µM
inactive: Potency [1] | Potency [2] | outcome [3] | Potency [8] | Potency [9]

CC(C)CCCCOC(=O)c1ccccc1C(=O)OCCCCC(C)C
inactive: Potency [1] | Potency [2] | outcome [3] | Potency [4] | Potency [10] | Potency [8]
active: Potency [6] 31.8 µM | Potency [7] 17.9 µM | Potency [12] 17.9 µM

O=S(O)(O)=S
inactive: caspase activation [1] 0.115% [at 8.39 µM] | activity change, negative = cytotoxicity [2] 4.08% [at 8.39 µM] | caspase-3/7 activation [3] 0.413% [at 8.39 µM] | activity change, negative = cytotoxicity [4] -0.702% [at 8.39 µM] | activity change, negative = inhibition [10] -0.0268% [at 10.5 µM] | activity change, negative = inhibition [6] -17.3% [at 10.5 µM] | activity change, negative = inhibition [7] -6.3% [at 10.5 µM] | activity change, negative = inhibition [12] -12.3% [at 10.5 µM] | activity change, negative = inhibition [8] -2.48% [at 6.97 µM] | activity change, negative = inhibition [9] 0.412% [at 10.5 µM]

CC(C)C(=O)OCCc1ccccc1
inactive: Potency [1] | outcome [3] | Potency [4] | Potency [10] | Potency [6] | Potency [8]

O=C1c2cccc3c2[C@H](CCC3)CN1[C@@H]1CN2CCC1CC2
inactive: Potency [1] | outcome [3] | Potency [4] | Potency [5] | max activation [11] -9.35% | Potency [13] | Potency [6] | Potency [7] | Potency [12] | Potency [8]

Nc1ccc([N+](=O)[O-])c(N)c1
active: Potency [2] 53.1 µM | Potency [10] 7.76 µM | Potency [6] 30.9 µM
inactive: Potency [1] | outcome [3] | Potency [8] | Potency [9]

CC(=O)c1ccc2c(c1)Cc1ccccc1-2
active: Potency [5] 54.5 µM | Potency [6] 20 µM | Potency [7] 12.6 µM | Potency [12] 1.79 µM
inactive: Potency [1] | Potency [2] | outcome [3] | Potency [10]

Nc1ccc(S(=O)(=O)Nc2ccc(Cl)nn2)cc1
inactive: Potency [1] | Potency [2] | outcome [3] | Potency [5] | max activation [11] -0.0524% | Potency [14] | Potency [13] | Potency [10] | Potency [6] | Potency [12] | Potency [8]

N[C@@H](COP(=O)(O)O)C(=O)O
inactive: caspase activation [1] 0.675% [at 19 µM] | activity change, negative = cytotoxicity [2] 4.45% [at 19 µM] | caspase-3/7 activation [3] 0.116% [at 19 µM] | activation [5] 9.49% [at 19 µM] | max activation [11] -0.35% | Potency [14] | Potency [13] | activity change, negative = inhibition [6] 14.8% [at 23.6 µM] | Potency [12] | activity change, negative = inhibition [8] 2.29% [at 15.8 µM]

O=C(O)C(=O)Cc1ccccc1
inactive: Potency [1] | Potency [2] | outcome [3] | Potency [4] | Potency [5] | Potency [10] | Potency [8] | Potency [9]

CCOC(=O)/C=C/c1ccccc1
active: Potency [6] 71 µM | Potency [12] 35.6 µM
inactive: Potency [1] | Potency [2] | outcome [3] | Potency [4] | Potency [8]

CCCCCCOC(=O)CC
inactive: Potency [1] | outcome [3] | Potency [4] | Potency [5] | Potency [10] | Potency [6] | Potency [8] | Potency [9]
